Inconclusive results are not listed. Active and inactive are the calls of the source. The calls were made as follows: active = hit-call score of the fitted dose curve at least 0.9, where 1 is the maximum; inactive = score below 0.9.

Read-out in the experiment: Cytochrome P450 2C9 (Homo sapiens) (UniProt P11712)
Description: CLD_CYP2C9_48hr: CellzDirect (CLD) Gene Expression Assay for xenobiotic metabolism (CYP2C9) at 48 hours (AID 2283701). The method, then: CLD_48hr is a cell-based, multiplexed-readout assay that uses hepatocyte, a human liver primary cell, with measurements taken at 48 hours after chemical dosing in a 96-well plate.CLD_CYP2C9_48hr is one of 16 assay component(s) measured or calculated from the CLD_48hr assay. It is designed to make measurements of mRNA induction, a form of inducible reporter, as detected with chemiluminescence signals by Quantitative Nuclease Protection Assay (qNPA) technology.Data from the assay component CLD_CYP2C9_48hr was analyzed at the endpoint, CLD_CYP2C9_48hr, in the positive analysis fitting direction relative to DMSO as the negative control and baseline of activity. Using a type of inducible reporter, gain-of-signal activity can be used to understand changes in the reporter gene as they relate to the gene CYP2C9. Furthermore, this assay endpoint can be referred to as a primary readout. To generalize the intended target to other relatable targets, this assay endpoint is annotated to the cyp intended target family, where subfamily is xenobiotic metabolism.
Human hepatocyte cultures were treated daily for two consecutive days with fresh dosing solutions containing appropriate concentrations of the 320 ToxCast chemicals (chemical identities were blinded to CellzDirect and other ToxCast collaborators), vehicle control (0.2% DMSO), and positive control inducers as summarized in Table 1. Due to the large number of treatment groups and chemicals examined, the ToxCast chemicals were divided into two groups (spanning two independent cultures of hepatocytes from separate donor preparations (Hu778: ToxCast plates 1 and 2; Hu776: ToxCast plates 3 and 4). Each preparation of human hepatocyte cultures was treated with respective vehicle control, medium only control, set of six positive controls/reference chemicals for the five hepatic receptor pathways, and a subset of eight of the ToxCast chemicals (indoxacarb, pyrithiobac-sodium, norflurazon, cyhalofop-butyl, methomyl, thiram, acetochlor, and propiconazole). These replicate data, coupled with internal replicates designed within the blinded ToxCast chemical library, provided additional data to evaluate interindividual differences between hepatocyte preparations and their potential impact on chemical profiles.Cell morphology and integrity were evaluated using phase-contrast microscopy as an indicator of hepatocyte cell health (Tyson & Green, 1987). Cultures for each treatment group (i.e., media, vehicle [0.2% DMSO], positive control inducers [multiple concentrations], and the ToxCast chemicals [multiple concentrations]) were observed and cell morphology was assessed relative to vehicle control cultures at each harvest time point (0, 6, 24, or 48 h). […] Images were evaluated at the conclusion of the study to assess changes in cell integrity and account for the effects of chemical exposure on uncharacteristic changes in concentration-dependent gene expression profiles. The results from these determinations of apparent cytotoxicity were annotated (yes/no) alongside the corresponding qNPA data for reference.At the conclusion of each treatment period, hepatocyte cultures (96-well) were washed with 1 volume of HBSS, lysed by addition of 25 ul ArrayPlate lysis buffer (HTG, Tucson, AZ), and 70 ul/well of Denaturation Oil, denatured by incubation at 95C for 10 min, and frozen at approximately -70C until analysis by nuclease protection assay (qNPA) (Roberts et al., 2007). For qNPA analysis, cell lysates were thawed at 50C for approximately 30 min, qNPA probes were added, and samples were incubated at 95C for 10 min to begin the detection process by denaturing the target RNA, dissociating the duplexes and secondary structure hybridization. At the conclusion of the hybridization period, S1 nuclease reagent was added to each sample to digest all nonprotected nucleotides at 50C for 60-90 min. […]
In the case of `COC(=O)c1c(Cl)nn(C)c1S(=O)(=O)NC(=O)Nc1nc(OC)cc(OC)n1`, the result was inactive.
Then `COC(=O)c1ccc(I)cc1S(=O)(=O)NC(=O)Nc1nc(C)nc(OC)n1`, with “inactive”; and `CCOC(=O)[C@H](C)Oc1ccc(Oc2nc3ccc(Cl)cc3o2)cc1`, with “inactive”; and `c1ccc(Nc2ccccc2)cc1`, with “inactive”.
Then `CC1(C)C(C=C(Cl)Cl)C1C(=O)OCc1cccc(Oc2ccccc2)c1` (stereo not drawn), with “inactive”.
As to `C#CCOC(=O)[C@@H](C)Oc1ccc(Oc2ncc(Cl)cc2F)cc1`, the molecule was classed as inactive.
The entry for `CC(C)(c1ccc(O)cc1)c1ccc(O)cc1` is “inactive”.
Turning to `OB(O)O`, the result was inactive.
The entry for `CCCN(CCC)C(=O)SCC` is “inactive”; for `CCOC(=O)COc1cc(-n2ncc(C(F)(F)F)c(C)c2=O)c(F)cc1Cl` it is “inactive”.
Then `CCCCC(CC)CN1C(=O)C2C3C=CC(C3)C2C1=O` (stereo not drawn), with “inactive”; and `COCCO`, with “inactive”; and `CCOC(=O)NCCOc1ccc(Oc2ccccc2)cc1`, with “inactive”.
On to `CCCCC(CC)COC(=O)c1ccccc1C(=O)O` (stereo not drawn), for which the call was inactive.
In the case of `CCCCCCC(C)OC(=O)COc1nc(F)c(Cl)c(N)c1Cl` (stereo not drawn), the call was inactive.
The entry for `COC(=O)c1cccc(C)c1S(=O)(=O)NC(=O)Nc1nc(OCC(F)(F)F)nc(N(C)C)n1` is “inactive”.
Regarding `CCCN(CCC)c1c([N+](=O)[O-])cc(C(F)(F)F)c(N)c1[N+](=O)[O-]`, the molecule was called inactive.
With `CCCCCOC(=O)COc1cc(N2C(=O)C3=C(CCCC3)C2=O)c(F)cc1Cl`, the call was inactive.
